Measured values as given in PubChem BioAssay (EPA / NIEHS).
The source made the active and inactive calls. The calls were made as follows: active = hit-call score of the fitted dose curve at least 0.9, where 1 is the maximum; inactive = score below 0.9.

Legend:
[1] = read-out: Vascular endothelial growth factor receptor 2 (Homo sapiens) (UniProt P35968); test: BSK_4H_VEGFRII: BioMAP Diversity Plus: 4H Assay for Vascular endothelial growth factor receptor 2 (VEGFR2) Biomarker Activity (AID 2283031); details: primary human endothelial cells (HUVEC); actives raise or lower the signal;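 as to AC50: cell-surface VEGFR2 protein level quantified by ELISA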
Method in brief: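 Primary human umbilical vein endothelial cells in the BioMAP 4H system were dosed with test chemical, and 24 h later VEGFRII was measured by ELISA. Activity was fitted bidirectionally against DMSO as negative control and baseline.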

[2] = read-out: Human Leukocyte Antigen - DR isotype (HLADR), HLA-DRA (gene 3122); test: BSK_BE3C_HLADR: BioMAP Diversity Plus: BE3C Assay for Human Leukocyte Antigen - DR isotype (HLADR) Biomarker Activity (AID 2283032); details: primary human bronchial epithelial cells; actives raise or lower the signal
Method in brief: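 Signal came from an ELISA for HLA-DR in human bronchial epithelial primary cells harvested 24 h after treatment; gain- and loss-of-signal fitting used DMSO controls as reference.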

[3] = read-out: Vascular cell adhesion molecule 1 (VCAM1), VCAM1 (gene 7412); test: BSK_4H_VCAM1: BioMAP Diversity Plus: 4H Assay for Vascular cell adhesion molecule 1 (VCAM1) Biomarker Activity (AID 2283033); details: primary human endothelial cells (HUVEC); actives raise or lower the signal
Method in brief: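 Endpoint derived from bidirectional fitting against DMSO controls of VCAM-1 ELISA signal in umbilical vein endothelial cells sampled at 24 h following treatment.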

[4] = read-out: Interferon-gamma inducible Protein 10 (IP10), CXCL10 (gene 3627); test: BSK_BE3C_IP10: BioMAP Diversity Plus: BE3C Assay for Interferon-gamma inducible Protein 10 (IP10) Biomarker Activity (AID 2283034); details: primary human bronchial epithelial cells; actives raise or lower the signal
Method in brief: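 Using primary human bronchial epithelial cultures, the assay captures IP-10 by ELISA one day (24 h) after exposure. Parallel SRB staining of total protein flags overt cytotoxicity. Fits run bidirectionally relative to DMSO.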

[5] = read-out: Monokine induced gamma interferon (MIG), CXCL9 (gene 4283); test: BSK_BE3C_MIG: BioMAP Diversity Plus: BE3C Assay for Monokine induced gamma interferon (MIG) Biomarker Activity (AID 2283035); details: primary human bronchial epithelial cells; actives raise or lower the signal
Method in brief: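 MIG level was determined by ELISA after 24 h chemical treatment of primary human bronchial epithelial cells. Values were fitted bidirectionally with DMSO as the negative control and activity baseline.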

[6] = read-out: Transforming growth factor beta 1 (TGFb1), TGFB1 (gene 7040); test: BSK_BE3C_TGFb1: BioMAP Diversity Plus: BE3C Assay for Transforming growth factor beta 1 (TGFb1) Biomarker Activity (AID 2283036); details: primary human bronchial epithelial cells; actives raise or lower the signal
Method in brief: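 In this human primary bronchial epithelial system, an ELISA quantified TGF-b1 one day after dosing. Endpoint changes in either direction were fitted relative to DMSO.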

[7] = read-out: Plasminogen activator inhibitor-1 (PAI1), SERPINE1 (gene 5054); test: BSK_BE3C_PAI1: BioMAP Diversity Plus: BE3C Assay for Plasminogen activator inhibitor-1 (PAI1) Biomarker Activity (AID 2283037); details: primary human bronchial epithelial cells; actives raise or lower the signal
Method in brief: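 PAI-1 biomarker levels in treated human bronchial epithelial cells are determined by ELISA at 24 h. Both increases and decreases relative to DMSO are fitted.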

[8] = read-out: Urokinase-type plasminogen activator receptor (uPAR), PLAUR (gene 5329); test: BSK_BE3C_uPAR: BioMAP Diversity Plus: BE3C Assay for Urokinase-type plasminogen activator receptor (uPAR) Biomarker Activity (AID 2283039); details: primary human bronchial epithelial cells; actives raise or lower the signal
Method in brief: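 A uPAR ELISA serves as the readout, taken 24 h after treating primary human bronchial epithelial cells. Responses in either direction are fitted against DMSO, which defines baseline activity.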

[9] = read-out: Interleukin-6 (IL6), IL6 (gene 3569); test: BSK_CASM3C_IL6: BioMAP Diversity Plus: CASM3C Assay for Interleukin-6 (IL6) Biomarker Activity for (AID 2283040); details: primary human coronary artery smooth muscle cells; actives raise or lower the signal
[10] = read-out: Tissue plasminogen activator (tPA), PLAT (gene 5327); test: BSK_BE3C_tPA: BioMAP Diversity Plus: BE3C Assay for Tissue plasminogen activator (tPA) Biomarker Activity (AID 2283041); details: primary human bronchial epithelial cells; actives raise or lower the signal
Method in brief: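 Bidirectional curve fitting relative to DMSO defined activity, with tPA detected by ELISA in chemically treated human bronchial epithelial primary cells at 24 hours.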

[11] = read-out: Interleukin-8 (IL8), CXCL8 (gene 3576); test: BSK_CASM3C_IL8: BioMAP Diversity Plus: CASM3C Assay for Interleukin-8 (IL8) Biomarker Activity (AID 2283042); details: primary human coronary artery smooth muscle cells; actives raise or lower the signal;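 also: IL-8 protein level quantified by ELISA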
[12] = read-out: Human Leukocyte Antigen - DR isotype (HLADR), HLA-DRA (gene 3122); test: BSK_CASM3C_HLADR: BioMAP Diversity Plus: CASM3C Assay for Human Leukocyte Antigen - DR isotype (HLADR) Biomarker Activity (AID 2283043); details: primary human coronary artery smooth muscle cells; actives raise or lower the signal;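 also: cell-surface HLA-DR protein level quantified by ELISA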
[13] = read-out: Macrophage colony-stimulating factor (MCSF), CSF1 (gene 1435); test: BSK_CASM3C_MCSF: BioMAP Diversity Plus: CASM3C Assay for Macrophage colony-stimulating factor (MCSF) Biomarker Activity (AID 2283044); details: primary human coronary artery smooth muscle cells; actives raise or lower the signal;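 also: M-CSF protein amount quantified by ELISA after 24 h exposure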
[14] = read-out: Low-density lipoprotein receptor (LDLR), LDLR (gene 3949); test: BSK_CASM3C_LDLR: BioMAP Diversity Plus: CASM3C Assay for Low-density lipoprotein receptor (LDLR) Biomarker Activity (AID 2283045); details: primary human coronary artery smooth muscle cells; actives raise or lower the signal;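 also: LDLR protein level on the cell surface quantified by ELISA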
[15] = read-out: Monocyte Chemoattractant Protein-1 (MCP1), CCL2 (gene 6347); test: BSK_CASM3C_MCP1: BioMAP Diversity Plus: CASM3C Assay for Monocyte Chemoattractant Protein-1 (MCP1) Biomarker Activity (AID 2283046); details: primary human coronary artery smooth muscle cells; actives raise or lower the signal;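 also: MCP-1 level quantified by ELISA 24 h after dosing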
[16] = BSK_CASM3C_Proliferation: Cell Proliferation Assessment in the BioMAP Diversity Plus: CASM3C Assay (AID 2283047); details: primary human coronary artery smooth muscle cells;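 also: sulforhodamine B total protein stain as relative cell number at 560 nm; sub-confluent cells exposed 48 h before staining; fitted both ways against DMSO so gain or loss of cell number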
[17] = read-out: Monokine induced gamma interferon (MIG), CXCL9 (gene 4283); test: BSK_CASM3C_MIG: BioMAP Diversity Plus: CASM3C Assay for Monokine induced gamma interferon (MIG) Biomarker Activity (AID 2283048); details: primary human coronary artery smooth muscle cells; actives raise or lower the signal
[18] = read-out: serum amyloid A (SAA), SAA1 (gene 6288); test: BSK_CASM3C_SAA: BioMAP Diversity Plus: CASM3C Assay for serum amyloid A (SAA) Biomarker Activity (AID 2283049); details: primary human coronary artery smooth muscle cells; actives raise or lower the signal;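 also: SAA protein level quantified by ELISA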
[19] = BSK_CASM3C_SRB: Viability Assessment in the BioMAP Diversity Plus: CASM3C Assay (AID 2283050); details: primary human coronary artery smooth muscle cells
[20] = read-out: urokinase plasminogen activator (uPA), PLAU (gene 5328); test: BSK_BE3C_uPA: BioMAP Diversity Plus: BE3C Assay for urokinase plasminogen activator (uPA) Biomarker Activity (AID 2283038); details: primary human bronchial epithelial cells; actives raise or lower the signal
Method in brief: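 Human primary bronchial epithelial cells were exposed to chemical for 24 h, then uPA levels were measured by ELISA. Responses were fitted bidirectionally against DMSO as negative control and baseline. Parallel SRB staining of total protein gauged overt cytotoxicity.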

Measured: AC50

Cc1c2ccccc2c(C)c2c1ccc1ccccc12
active: [3] 20 µM | [6] 6.06 µM | [7] 29 µM | [9] 20 µM | [12] 20 µM | [16] 12.6 µM | [19] 20 µM
not listed: [20]
inactive: all other assays above

COc1ccc2cc(S(=O)(=O)N[C@H](CC(=O)N[C@H](Cc3ccc(CN4[C@H](C)CCC[C@@H]4C)cc3)C(=O)N(C)C(C)C)c3ccc4c(c3)OCO4)ccc2c1
inactive: [1] | [3] | [6] | [9] | [11] | [13] | [15] | [17] | [18]
active: [4] 31.1 µM | [5] 33.5 µM | [7] 19.1 µM | [20] 14.6 µM | [8] 18.5 µM | [10] 7.92 µM | [12] 27.8 µM | [14] 0.966 µM | [16] 24.9 µM | [19] 19.1 µM

CCCCCCCCCC(=O)O
inactive: all assays above

c1ccc2n[nH]nc2c1
not listed: [20]
inactive: all other assays above

CCCCCCCCOC(=O)c1cc(O)c(O)c(O)c1
active: [2] 22 µM | [3] 6.26 µM | [4] 29.8 µM | [5] 34 µM | [6] 27.2 µM | [7] 32.8 µM | [20] 37.7 µM | [8] 36.5 µM | [9] 3.97 µM | [10] 24.9 µM | [11] 31.7 µM | [12] 31.9 µM | [13] 20 µM | [14] 29.2 µM | [15] 27.8 µM | [16] 16.1 µM | [17] 31 µM | [18] 20 µM | [19] 31.3 µM
inactive: [1]

CCCCCCCCCCCO
active: [3] 20 µM | [16] 33.5 µM
not listed: [20]
inactive: all other assays above

CN(C[C@@H](CC[N+]12CCC(C3CCCCC3)(CC1)CC2)c1ccc(Cl)c(Cl)c1)C(=O)c1cc(C(F)(F)F)cc(C(F)(F)F)c1
inactive: [1]
active: [2] 12.6 µM | [3] 32 µM | [4] 13.1 µM | [5] 29.6 µM | [6] 17.5 µM | [7] 12.5 µM | [8] 13.6 µM | [9] 15.9 µM | [10] 11.9 µM | [11] 24.7 µM | [12] 12.7 µM | [13] 14.9 µM | [14] 14.3 µM | [15] 15.6 µM | [16] 9.26 µM | [17] 31.1 µM | [18] 18 µM | [19] 14.7 µM

O=c1ccc2ccccc2o1
active: [18] 0.148 µM
inactive: all other assays above

Cc1ccc(C(C)C)cc1
not listed: [20]
inactive: all other assays above

CCOC(=O)O[C@H](C)OC(=O)c1ccc2c(c1)cc(C(=O)NC1CCN(C(C)C)CC1)n2Cc1cc(-c2ccc(Cl)s2)on1
inactive: [14]
active: [1] 5.06 µM | [2] 10.7 µM | [3] 5.44 µM | [4] 11.5 µM | [5] 14.4 µM | [6] 11.8 µM | [7] 12.1 µM | [8] 9.89 µM | [9] 9.24 µM | [10] 9.95 µM | [11] 8.81 µM | [12] 5.85 µM | [13] 5.13 µM | [15] 7.49 µM | [16] 2.41 µM | [17] 9.34 µM | [18] 6.05 µM | [19] 6.15 µM

C[C@]12CC[C@@H]3c4ccc(O)cc4CC[C@H]3[C@@H]1CCC2=O
inactive: all assays above
